Test results from the supplement of paper PMC11417369.
± gives the standard deviation of the averaged measurements. In all, about 25,000 sequences were measured (“ln(normalized median fluorescence intensity)”: median about 10, highest 2% from about 12 on). For the sample, the highest values were picked, then their nearest neighbours and some sequences at random.

Tested on: PfAP2-G AP2 domain (GST-tagged)
Experiment: gcPBM binding intensity (ln(normalized median fluorescence intensity)); higher = stronger DNA binding
Outline: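 Binding intensity values are the highest Masliner-normalised natural-log median intensity among replicate spots of either probe orientation. The binding step lasted 1 h in 1× PBS with 1% milk, 0.2 mg/ml BSA, 0.5% salmon testes DNA and 0.03% Triton X-100, using GST-tagged P. falciparum DNA-binding domains expressed in E. coli on an Agilent 4 × 180k array of primer-extended double-stranded 36-bp intergenic genomic probes plus negative controls. Alexa488 anti-GST antibody and a 488 nm scan detected bound protein.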

| Sequence | gcPBM binding intensity (ln) |
| --- | --- |
| ATATGTTTTAAGTGTACACATATAATGTATTTTGTT [CACACA_site4929] | 11.6 ± 0.9 |
| CCATATGATATATATTGTACATTATATATTATTTCT [XGTACX_site1697] | 10.7 ± 0.45 |
| TATTTTGAAAATAAAAGTACAAATTTTATATTTAAA [XGTACX_site3238] | 11.1 ± 0.83 |
| TATCCATTATTTAAAAGTACAAAAAACGATTTACAC [XGTACX_site2979] | 11.3 ± 0.8 |
| ATATATGTATATTTATGTACGTATTCCTGTATAGTC [XGTACX_site5763] | 11.5 ± 0.85 |
| AAAAAAAATATATAAACACACATATTTATATACTCA [CACACA_site4984] | 9.665 ± 0.092 |
| TTACTTAAGAAACACACACACAAAAAAAAAAAAAAA [CACACA_site946] | 9.91 ± 0.54 |
| CACAAACACCCAAACACACACACACCGACATACATA [CACACA_site4410] | 10.2 ± 0.27 |
| TATACATAAAACAGTTCACACATTGTATGAATATAT [CACACA_site4751] | 9.855 ± 0.035 |
| TAATGCATTTTCGCATGTACATATTTCTCTTTATAT [XGTACX_site8915] | 11.1 ± 0.71 |
| TTATCACATTATTGCACACACATAAAGAAAAAAATA [CACACA_site2841] | 10.4 ± 0.5 |
| AGTATACTCGGACACACACACACATATATATATATA [CACACA_site5031] | 11.1 ± 0.51 |
| TTCTTTTTAAATTACACACACATATAAATATGTATA [CACACA_site7618] | 10.04 ± 0.071 |
| TTTTTTTTATTAAAAAGTACTAAACAAATTATATAT [XGTACX_site121] | 11.1 ± 0.73 |
| TTATTAAAAATGGTATGTACGCACATAATATATATA [XGTACX_site3230] | 11.5 ± 0.71 |
| CATTTAAAATTTGTTTGTACATATATATATATATAT [XGTACX_site6729] | 11 ± 0.66 |
| AAAAAAAAAAAAAGTACACACTTTTGCGTACAAGTA [CACACA_site5672] | 11.9 ± 0.83 |
| TTACTTATAAATAAATATACAAAAATGTTATATATA [XGTACX_negctrl_site223] | 9.625 ± 0.078 |
| TATAATATTCCTTTTTAACACACATATGAACAAATA [CACACA_site7932] | 10.1 ± 0.18 |
| GTAAGATTTCTTGTTGCATGCGGTAAAAAGTAAAAT [TGCATGCA_site469] | 10.6 ± 0.41 |
| TCGGGAGGGGGGAAGCGTACATATATAAAATTATTA [XGTACX_site4683] | 11.7 ± 0.76 |
| TATAACATTATTTTGTGTACACATTCGGTTATATTA [XGTACX_site6310] | 12 ± 1.1 |
| ATATAAAAAAAAAAAAGTACACATAAACAAATGCAT [XGTACX_site4241] | 11.7 ± 1 |
| AAAAAATGAAAAAACTGTACGCAATTTTGTTTTTAT [XGTACX_site2299] | 11.7 ± 1.2 |

| Sequence | gcPBM binding intensity (ln) |
| --- | --- |
| GGCAAATTTATTATACCCACATACATACATACATAC [XGTACX_negctrl_site186] | 10.8 ± 0.62 |
| TTTTTATAAAAATGAACACACACATATATATATATA [CACACA_site9160] | 10.2 ± 0.49 |
| ATAATTATATATATATGTACATATTATATATATATA [XGTACX_site4526] | 11.2 ± 0.77 |
| ACATTAAAAAAAAAATGTACATAAATATTTTTCCTT [XGTACX_site4361] | 11.1 ± 0.59 |
| TATGAGGAAACGTGGTGTACTTTTTTTTAATAAAAA [XGTACX_site1351] | 11.6 ± 0.93 |
| GTGTAGGCAAAAAGTTGTACGCCTAAAATCTATATA [XGTACX_site8912] | 11.7 ± 1.1 |
| TATGTATAAAAATAATGTACAAAATATATTATATGT [XGTACX_site2794] | 10.9 ± 0.4 |
| ATATAATGAAGTGAATGTACATATAAAATGTAAAAA [XGTACX_site8052] | 11.1 ± 0.43 |
| TTTCACACTATTTCATGTACACATAAAATTATATAT [XGTACX_site8692] | 11.4 ± 0.94 |
| CAAATGGTAAATGAAAGTACAAATTGTTTTGATTAA [XGTACX_site1536] | 10.8 ± 0.4 |
| TTCCAAAAAATTATTACACACATATGAGCACATATA [CACACA_site4543] | 10.1 ± 0.18 |
| TTCCCCCCCAGACACACACACACATACATACCACAT [CACACA_site2305] | 11.8 ± 0.84 |
| TTAAATGAAAAAATATGTACGTATAATAAGAAATAT [XGTACX_site6619] | 11.6 ± 0.87 |
| TTTTTTTTAGTATGAACACACATATATATTATAAAA [CACACA_site2935] | 10.1 ± 0.25 |
| ATAAAAGATATTTTTACACACTTTTGATGAGATCGT [CACACA_site3053] | 10.08 ± 0.057 |
| ATATTTTCTAATCAATGTACTTATTCTACACATTAA [XGTACX_site5774] | 11.3 ± 0.92 |
| AAAAAAAAAAAAAGTACACACTTTTGCGTACATGTA [CACACA_site7449] | 12 ± 0.98 |
| TATTATATATATAACTGTACGTTTATAATATAAAAA [XGTACX_site3778] | 11.4 ± 1.1 |
| TCTTACTAATTTATGGGGACTTATCACCTATTCAGT [CACACA_negctrl_site652] | 10.5 ± 0.23 |
| TGGCACTAAAAAAATAAACACACAGATTTATATAAT [CACACA_site8386] | 9.81 ± 0.18 |
| TTTTTTTTTTTTTTTTTTATATTTCATAATTTCATT [XGTACX_negctrl_site579] | 9.33 ± 0.71 |
| TTATATGTTTTGTGTACACAATTTATTAAATTAATA [CACACA_site5645] | 11.7 ± 0.88 |
| TATTGTATTTAATAAACACACAATATTAAAAATATA [CACACA_site4725] | 9.91 ± 0.16 |
| TTAAGTATTTTACGTACACACTTATAAATGTACAGG [CACACA_site6012] | 11.7 ± 0.93 |

| Sequence | gcPBM binding intensity (ln) |
| --- | --- |
| CTGAACCCGTTATGGTGTACATAAAATAAGACACAG [XGTACX_site3484] | 11.6 ± 0.96 |
| TGAAAAGAAAACACATGTACAAATATATAAATATAA [XGTACX_site6098] | 10.8 ± 0.35 |
| AAGATAAAATTATGTAGTACAAAAAAAAATAAAAAA [XGTACX_site139] | 11.7 ± 0.91 |
| ATATTTAAAGAATAAGTGCAAAATGTAATTAATTTT [GTGCAC_site9901] | 10.065 ± 0.007 |
| TACAAAATAACTAGCACACATATGTATAAACATATA [CACACA_site5948] | 10.1 ± 0.17 |
| TAATTGTACGCCAATACACACAGAATTAAAATGTAG [CACACA_site4234] | 11.6 ± 1.1 |
| TATGTGAATATAATCACACACAATACGGAAAGAGAC [CACACA_site7311] | 10.7 ± 0.39 |
| TTTTATTTTTTAGTAGTACACACTTTTTGTACCTTT [CACACA_site599] | 11.8 ± 1 |
| TGATGCAAGATATATACACACATATAAATATAAATA [CACACA_site7429] | 9.8 ± 0.042 |
| AAAATTTTTTACTTTACACACATTTTGTATATTTTG [CACACA_site1730] | 9.98 ± 0.23 |
| AGGTGAGCTCAGACTACACACACAAAGAAAAAAATA [CACACA_site8439] | 10.2 ± 0.28 |
| TTATAAAATTACTTGGTGCATTAGAATATTTCAATA | 10.1 ± 0.3 |
| TATATATTCCTCCATAGTACAATAATAAAGATAAAA [XGTACX_site5785] | 10.6 ± 0.35 |
| TCAATATAAATTAGTTGTACAGTTTTTTTTAATTAT [XGTACX_site6358] | 11.5 ± 0.92 |
| CAACATTTGATAAACACACAGAAGTATAAATATATA [CACACA_site2365] | 10.24 ± 0.035 |
| AGAAATTAATCGAGGTGTACGTACATCCAAATATAT [XGTACX_site7650] | 11.8 ± 1.2 |
| AAGGAGCCTATGAACACACACATGTACAGATATTAA [CACACA_site6107] | 11.1 ± 0.52 |
| TATATTTATAAGTGTACACATTATATAAATCCCTAT [CACACA_site6122] | 11.7 ± 1.1 |
| TTTTCATTTTTTTTTTTTTTTTTTTTTCTTTTTTTT [CACACA_negctrl_site1312] | 9.52 ± 0.099 |
| GTATATCACACATTTGCATGTTGTCAATAGTTTATC [TGCATGCA_site134] | 10.23 ± 0.014 |
| TCACTATAATAATTTACACACATTTTAAGAAAATGG [CACACA_site5867] | 10 ± 0.18 |
| CATATACACGAACACACACACATATATATATATATA [CACACA_site4437] | 10.5 ± 0.68 |
| TTTTCTCAATTTTGGTGTACTTTTTTCTTAACACAT [XGTACX_site8918] | 11.7 ± 1 |
| ATATATTATTTCTAGTGTACATACCCATATATAATA [XGTACX_site8902] | 11.2 ± 0.69 |

| Sequence | gcPBM binding intensity (ln) |
| --- | --- |
| CATCTAAATTGTAGTTGTACACCTTAATCTTATTAC [XGTACX_site7547] | 11.7 ± 0.83 |
| ATGTACATTTTTTTCACACATACATTAATTTATGAG [CACACA_site5801] | 11.3 ± 0.87 |
| TAGAAGCATTGACACACACACATACATACACATACA [CACACA_site6802] | 10.2 ± 0.26 |
| TTTATTTATTACTAAAGTACTAAATCATATTATTAT [XGTACX_site2574] | 10.6 ± 0.54 |
| TATTTATAAAAATATACACACATACAAATATGCATA [CACACA_site4555] | 9.815 ± 0.007 |
| CGTTATATATTTTATAGTACTTTTTGTAAATTTTTT [XGTACX_site7682] | 11.1 ± 0.67 |
| TCGAACGTATCATGTGTACACACAAATTGTTTTTTT [CACACA_site8623] | 11.6 ± 0.86 |
| TGTAGAGCGCAAAGTAGTACTACAAATTATGGAGGG [XGTACX_site3022] | 11.8 ± 1 |
| ACCCAAGAGAAAAGAGAAAGAAATATGTGTATATTG [GTGCAC_negctrl_site214] | 9.92 ± 0.042 |
| AACAAATACGGACACACACACACACTAGAAAAAAAA [CACACA_site4442] | 11.4 ± 0.86 |
| GAATATATATTCATATGTACACAATTTATGTATTAT [XGTACX_site4719] | 11.4 ± 0.79 |
| CAAAAGTAAGCACGCACACACAACATGAAATAAACT [CACACA_site6223] | 10.29 ± 0.078 |
| AAAAAAAATAATAATACACACAATATGATATGTACA [CACACA_site850] | 10.4 ± 0.17 |
| TTCTAAAAAGGGTGTACACAAACGAATGGAAAATAA [CACACA_site5483] | 11.6 ± 0.94 |
| AAGAAATATATATATATATATATATATATATATGTA [TGCATGCA_negctrl_site442] | 9.67 ± 0.16 |
| AACCATAAAAAGTGTACACATATAAAAAATATGGAA [CACACA_site4199] | 11.7 ± 1.1 |
| TAATGGTGTTCATGTGGTACACTTTATAAATTGGCA [XGTACX_site729] | 11.7 ± 1.1 |
| ATATATATATATATATGTACACATAAAAAGAAAGAA [XGTACX_site1603] | 11.7 ± 1.1 |
| ATATATATATATATATGTACGTACTCAGTTATGCCT [XGTACX_site453] | 11.7 ± 1.2 |
| TAAAAATGTGGACACACACACATATTTATATTTAAT [CACACA_site6827] | 11.4 ± 0.72 |
| AATAATACACAATTTTGTACGTATTTAAAATATATT [XGTACX_site45] | 11.3 ± 0.87 |
